Assay outcomes deposited in PubChem BioAssay by National Center for Advancing Translational Sciences (NCATS).
A selection: hits, their analogues and other compounds. The true share with any hit is near 2.4%.
Cruzain inh noDet: qHTS Assay for Promiscuous and Specific Inhibitors of Cruzain (without detergent). 200,000 tested, 2.3% active. Cruzipain (Trypanosoma cruzi), P25779. purified cruzain, Z-FR-AMC fluorescence, no detergent. Potency, µM, without a hit: max response, negative = inhibition, actives largely listed as inhibitors;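 further: plate controls were enzyme without inhibitor for no effect and buffer without enzyme for full effect; nearly all actives have a fitted effect of over 40% in size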
Target sequence (P25779 123-467 limits assumed): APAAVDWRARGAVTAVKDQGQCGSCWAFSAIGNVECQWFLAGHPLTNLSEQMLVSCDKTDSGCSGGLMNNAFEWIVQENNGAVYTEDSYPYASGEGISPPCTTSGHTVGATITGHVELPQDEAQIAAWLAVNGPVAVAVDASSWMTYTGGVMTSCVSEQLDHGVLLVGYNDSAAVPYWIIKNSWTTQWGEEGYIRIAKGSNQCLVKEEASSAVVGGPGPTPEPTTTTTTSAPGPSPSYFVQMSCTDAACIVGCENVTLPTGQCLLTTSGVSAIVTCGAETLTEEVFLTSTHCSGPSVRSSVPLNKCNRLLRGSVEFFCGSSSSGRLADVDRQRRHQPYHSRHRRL
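Detergent-free condition (0.00005% Triton X-100) in acetate buffer pH 5.5 with DTT. 1.5 nM enzyme and compound were pre-mixed 15 min, then 2 uM Z-FR-AMC substrate added; reaction progress from fluorescence change between first and third reads (60 s).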
Cruzain Triton: qHTS Assay for Promiscuous and Specific Inhibitors of Cruzain (with detergent) | Cruzipain (Trypanosoma cruzi), P25779 | purified cruzain, Z-FR-AMC fluorescence, 0.01% Triton | Potency, µM, without a hit: max response, negative = inhibition, hits mostly inhibitors | 200,000 tested, 0.43% active | AID 1478, 2009;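 further: plate controls were neutral wells for no effect and buffer without enzyme for full effect; nearly all actives have a fitted effect of over 40% in size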
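Detergent-containing run (0.01% Triton X-100) in acetate buffer pH 5.5 with 5 mM DTT: enzyme at 1.5 nM final, 15 min compound preincubation at room temperature, then 2 uM Z-FR-AMC substrate. Activity taken as 60 s fluorescence increase at 360/450 nm.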
Active calls of the source: *; ? = inconclusive. The call rests on the fitted dose curve; in most records, active means well fitted curve in the direction sought with a large enough effect; inconclusive means small, poorly fitted or top-dose-only effect, or another doubt; inactive means no such curve, though single readings can be large; an effect the other way counts as inactive or inconclusive. Potency means the concentration at half of the fitted maximal effect.

SMILES	Cruzain inh noDet	Cruzain Triton
COCCOC(=O)C1=C(C)NC(SCC(=O)NC(C)(C)C)=C(C#N)C1c1ccco1 (configuration not stated)	11.6%	-4.1%
CCOC(=O)Cc1csc(N/N=C\c2cccc(Br)c2)n1	31.6µM*	-22.8%
O=c1[nH]c(CN2CCc3ccccc32)nc2scc(-c3cccs3)c12	10µM*	-5.7%
COC(=O)c1c(NC(=O)COC(=O)[C@@H](NS(=O)(=O)c2cccc(Cl)c2)C(C)C)sc2c1CCC2	15.8µM*	-10.5%
Cc1cc(O)c(NC(=S)NC(=O)c2ccc(-c3ccc(Cl)cc3)o2)cc1C	15.8µM*	4.5%
Cn1c(=O)c2c(nc(N/N=C/c3ccc(OC(=O)c4ccco4)cc3)n2Cc2ccccc2Cl)n(C)c1=O	31.6µM*	?
CCOC(=O)C1C(C)=C(Nc2ccc(OC)cc2)C(=O)N1c1ccc(OC)cc1 (configuration not stated)	12.6µM*	-1.5%
O=C(CSc1nc2ccccc2n1Cc1cccc(C(F)(F)F)c1)NCc1ccccc1	?	-10.0%
CCCOc1ccc(C(=O)NC(=S)Nc2nc3ccccc3s2)cc1	?	1.7%
O=C(Nc1ccc2oc(-c3cc(Br)ccc3Cl)nc2c1)c1cc2ccccc2o1	3.0%	0.6%
C1CCN(c2nc(N3CCCCC3)nc(N3CCNCC3)n2)CC1	5.9%	3.9%
CCCc1ccc(OC(C)C(=O)Nc2sc3c(c2C(=O)OC)CCCCC3)cc1 (configuration not stated)	-11.6%	-2.4%
Cc1sc2ncnc(SCC(=O)c3ccc4c(c3)OCCO4)c2c1-c1ccccc1	31.6µM*	-2.2%
O=C(CSc1ccc(C(F)(F)F)cc1[N+](=O)[O-])Nc1ccc2ccccc2c1	12.6µM*	-3.7%
CCc1ccccc1NC(=O)C(=O)NCC(c1cccnc1)N1CCc2ccccc21 (configuration not stated)	-0.8%	-1.0%
O=C(Nc1ccc(Cl)c(Cl)c1)Nc1nnc(CSc2ccccc2)s1	10µM*	-1.0%
CN(Cc1ccccc1)S(=O)(=O)c1ccc(NC(=S)NC(=O)C2CCCC2)cc1	2.51µM*	-3.1%
CN(C)CCCNc1oc(/C=C/c2ccc(F)cc2)nc1C#N	25.1µM*	?
COC(=O)c1ccc(OC)c(Cn2c(=O)n(-c3cccc(Cl)c3)c(=O)c3c4c(sc32)CN(C(C)=O)CC4)c1	1.7%	-1.8%
CCOC(=O)c1c(C)c(-c2ccccc2)n(CC(=O)NC2CCCCCC2)c1C	14.9%	-0.7%
COc1ccc2cc(C#N)c(SCC(=O)NNC(=O)Cc3ccccc3)nc2c1	12.6µM*	4.5%
CC1CCCCN1C(=O)Cn1c(SCC(=O)N(C)c2ccccc2)nc2ccccc21 (configuration not stated)	2.2%	0.3%
Cc1cc(NC(=O)c2cc(-c3ccccc3C)nc3ccccc23)no1	-14.4%	-6.7%
COc1cccc(Nc2nc(-c3sc(NC(=O)c4ccco4)nc3C)cs2)c1	?	-1.4%
CC(C)c1ccc(NC(=O)COC(=O)[C@H](CCC(N)=O)NC(=O)c2ccc(F)cc2)cc1	12.9%	?
SMILES	Cruzain inh noDet	Cruzain Triton
CCc1ccccc1NC(=O)CN(c1ccccc1)S(=O)(=O)c1ccsc1C(=O)OC	11.0%	5.3%
COc1ccc(C)cc1NC(=O)C(OC(=O)CNC(=O)c1cccc(F)c1)c1ccccc1 (configuration not stated)	12.6µM*	?
CSc1ccc(/C=C/C(=O)c2ccc(NC(C)=O)cc2)cc1	?	-14.1%
CC(C)(C)C(=O)Cn1c(=O)n(CCCCCC(=O)NCc2ccc3c(c2)OCO3)c(=O)c2sccc21	14.3%	-2.5%
O=C(NC1CC(=O)N(c2ccccc2)C1)c1cccs1 (configuration not stated)	2.6%	0.5%
Cc1c(CC(=O)NCCc2ccc(Cl)cc2)c(=O)oc2c(C)c3occ(C(C)(C)C)c3cc12	7.9%	-1.5%
Cc1ccc2cccc(S(=O)(=O)N3CCN(c4cccc(Cl)c4)CC3)c2n1	-2.3%	-0.5%
Cc1ccc(-n2ncc3c(N4CCN(CCO)CC4)ncnc32)cc1Cl	-3.8%	0.5%
COc1ccc(C2CC(c3cccs3)=NN2c2ccc(C=O)cc2)cc1 (configuration not stated)	?	-4.3%
COc1ccc(CNC(=O)Cc2c(C)c3c(O)cc(C)cc3oc2=O)cc1	-4.0%	0.0%
O=C(Nc1c(Cl)cccc1Cl)c1cc(-c2cccc(O)c2)on1	-3.1%	-11.4%
COc1ccccc1CNC(=O)c1ccc2[nH]c(C)c(C)c2c1	-13.2%	-5.1%
COc1ccc(C2CC(c3cccs3)=NN2c2nc(-c3ccccc3)cs2)cc1OC (configuration not stated)	7.94µM*	-3.9%
COc1ccc(COc2cc(-c3cccc(OC)c3)nc3ccc(NC(=O)c4ccc(Cl)cc4)cc23)cc1	2.82µM*	1.1%
COc1ccc(Cl)cc1NC(=O)Cn1nnc(C(=O)NCc2cccs2)c1N	?	-1.1%
CC(=O)c1nn(-c2cccc(Br)c2)cc1C(=O)c1ccc(C)cc1	-0.1%	-4.2%
O=C1c2ccccc2C(=O)N1c1ccc(-c2nc3ccccc3o2)cc1	4.9%	3.7%
